Assay results taken from the supplement of paper PMC10849652.
Targets with a hit are over-represented here; the source holds about 7,900 in all. About 0.6% of all pairs of compound and target were hits.

Experiments:
Assay in all cases: log2 fold change, soluble protein after heating vs DMSO (PISA); higher = thermal stabilisation; K562 cells, 10 uM, 30 min; active = over 0.2 and 3.5 SD of the protein, either way, in both replicates (recomputed)
erlotinib = compound: C#Cc1cccc(Nc2ncnc3cc(OCCOC)c(OCCOC)cc23)c1 [erlotinib]
How it was run: (§1)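 K562 cells at 2×10^6 cells/mL were treated with 10 μM compound for 30 min. Aliquots were heated for 3 min across 48°C-58°C, pooled, and extracted in PBS with 0.5% NP-40 at 4°C; soluble protein was the supernatant after 21,000xg for 90 min. Soluble protein was quantified by TMTpro 16plex LC-MS/MS with channel sums equalised, and reported as log2 fold change in thermal stability against DMSO controls, with values from duplicates.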

[1] = compound: C/C(=N\NC(=O)C1=CC(=CC=C1)S(=O)(=O)N2CCOCC2)/C3=C(C=CC(=C3)Cl)O
How it was run: as §1

[2] = compound: C1=CC(=C(C=C1Cl)C2=NC3=NC=CN=C3C(=N2)NC4=CC=NC=C4)F
How it was run: as §1

[3] = compound: C1=CC(=CC=C1C2=NC3=C(N2)C=C(C=C3)C(=O)N)OC4=CC=C(C=C4)Cl
How it was run: as §1

[4] = compound: C1=CC2=C(C=CC(=C2)/C=C\3/C(=O)NC(=NCC4=CC=CS4)S3)N=C1
How it was run: as §1

[5] = compound: C1=CC2=NC=CN=C2C=C1/C=C/3\C(=O)NC(=O)S3
How it was run: as §1

[6] = compound: C1=CC=C(C=C1)C2=NC(=C(N2)C3=CC=NC=C3)C4=CC(=C(C=C4)Cl)O
How it was run: as §1

[7] = compound: C1=CC=C2C(=C1)C3=NNC4=CC=CC(=C43)C2=O
How it was run: as §1

[8] = compound: C1CCN(C1)C(=O)NC2=CC=CC(=C2)NC3=NC=C(C(=N3)NCCC4=CN=CN4)Br
How it was run: as §1

[9] = compound: C1CN(CCC1(CC2=CC=C(C=C2)Cl)N)C3=NC=NC4=C3C=CN4
How it was run: as §1

IRAK-1-4 Inhibitor I = compound: C1COCCN1CCN2C3=CC=CC=C3N=C2NC(=O)C4=CC(=CC=C4)[N+](=O)[O-] [IRAK-1-4 Inhibitor I]
How it was run: as §1

ibrutinib = compound: C=CC(=O)N1CCC[C@@H](n2nc(-c3ccc(Oc4ccccc4)cc3)c3c(N)ncnc32)C1 [ibrutinib]
How it was run: as §1

[10] = compound: CC(=O)c1cnc2ccc(-c3cc(Cl)c(O)c(Cl)c3)nc2c1N[C@H]1CC[C@H](CN(C)C)CC1
How it was run: as §1

ralimetinib = compound: CC(C)(C)Cn1c(N)nc2ccc(-c3[nH]c(C(C)(C)C)nc3-c3ccc(F)cc3)nc21 [ralimetinib]
How it was run: as §1

[11] = compound: CC(C)(O)CC(=O)NCCn1ccc2ncnc(Nc3ccc(Oc4cccc(C(F)(F)F)c4)c(Cl)c3)c21
How it was run: as §1

[12] = compound: CC(C)C1=C2N=C(C=C(N2N=C1)NCC3=CC=CC=C3)NCCCCCCN
How it was run: as §1

[13] = compound: CC(C)C[C@@H](C=O)NC(=O)[C@H](CC(C)C)NC(=O)[C@H](CC(C)C)NC(=O)OCc1ccccc1
How it was run: as §1

pinometostat = compound: CC(C)N(C[C@H]1O[C@@H](n2cnc3c(N)ncnc32)[C@H](O)[C@@H]1O)[C@H]1C[C@@H](CCc2nc3cc(C(C)(C)C)ccc3[nH]2)C1 [pinometostat]
How it was run: as §1

[14] = compound: CC1=C(C(CC(=O)N1)C2=CC=C(C=C2)C(F)(F)F)C(=O)NC3=C(C=C4C(=C3)C=NN4)F
How it was run: as §1

[15] = compound: CC1=C(C2=C(C=C1)C(=O)C3=CC=CC=C3N2CCCN)C
How it was run: as §1

Measured: log2 fold change

RDH11 (UniProt Q8TC12)
UniProt Q8TC12, sequence (Q8TC12 whole entry, looked up): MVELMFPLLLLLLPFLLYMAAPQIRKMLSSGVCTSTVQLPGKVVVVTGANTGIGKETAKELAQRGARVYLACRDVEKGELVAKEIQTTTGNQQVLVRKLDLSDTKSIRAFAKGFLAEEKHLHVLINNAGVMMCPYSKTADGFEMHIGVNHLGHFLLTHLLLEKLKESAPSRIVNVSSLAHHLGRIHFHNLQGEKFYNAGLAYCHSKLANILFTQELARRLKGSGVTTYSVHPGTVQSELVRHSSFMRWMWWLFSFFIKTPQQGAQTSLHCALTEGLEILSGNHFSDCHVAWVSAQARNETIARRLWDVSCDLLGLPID
inactive: erlotinib -0.007 | [1] -0.03 | [2] 0.102 | [3] 0.068 | [4] 0.084 | [5] -0.1 | [6] 0.029 | [7] 0.04 | [8] -0.044 | [9] -0.043 | IRAK-1-4 Inhibitor I 0.032 | ibrutinib 0.067 | [10] -0.145 | ralimetinib 0.059 | [11] -0.126 | [13] 0.117 | pinometostat 0.013 | [14] -0.028 | [15] 0.103
active: [12] -0.74

RNASEH2A (UniProt O75792)
UniProt O75792, sequence (O75792 whole entry, looked up): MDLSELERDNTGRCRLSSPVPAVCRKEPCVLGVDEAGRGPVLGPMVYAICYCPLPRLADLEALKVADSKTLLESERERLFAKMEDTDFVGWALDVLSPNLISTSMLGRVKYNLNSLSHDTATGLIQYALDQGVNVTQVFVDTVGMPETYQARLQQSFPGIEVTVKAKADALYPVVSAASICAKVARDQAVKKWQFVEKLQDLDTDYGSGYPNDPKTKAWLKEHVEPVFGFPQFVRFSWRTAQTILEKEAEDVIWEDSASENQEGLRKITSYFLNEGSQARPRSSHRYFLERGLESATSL
inactive: erlotinib 0.041 | [1] 0.085 | [2] -0.062 | [3] 0.019 | [4] 0.119 | [5] -0.038 | [6] -0.026 | [7] 0.065 | [8] -0.016 | [9] -0.115 | IRAK-1-4 Inhibitor I 0 | ibrutinib 0.008 | [10] -0.07 | ralimetinib -0.08 | [11] -0.029 | [12] -0.122 | [13] 0.074 | pinometostat -0.003 | [14] 0.001 | [15] 0.042

RAD50 isoform 2 (UniProt Q92878)
inactive: erlotinib 0.02 | [1] 0.034 | [2] 0.076 | [3] 0.001 | [4] 0.029 | [5] 0 | [6] 0.02 | [7] 0.015 | [8] -0.034 | [9] 0.029 | IRAK-1-4 Inhibitor I -0.005 | ibrutinib -0.004 | [10] -0.099 | ralimetinib -0.03 | [11] -0.003 | [12] -0.002 | [13] -0.014 | pinometostat -0.013 | [14] -0.008 | [15] 0.006

SCCPDH (UniProt Q8NBX0)
UniProt Q8NBX0, sequence (Q8NBX0 whole entry, looked up): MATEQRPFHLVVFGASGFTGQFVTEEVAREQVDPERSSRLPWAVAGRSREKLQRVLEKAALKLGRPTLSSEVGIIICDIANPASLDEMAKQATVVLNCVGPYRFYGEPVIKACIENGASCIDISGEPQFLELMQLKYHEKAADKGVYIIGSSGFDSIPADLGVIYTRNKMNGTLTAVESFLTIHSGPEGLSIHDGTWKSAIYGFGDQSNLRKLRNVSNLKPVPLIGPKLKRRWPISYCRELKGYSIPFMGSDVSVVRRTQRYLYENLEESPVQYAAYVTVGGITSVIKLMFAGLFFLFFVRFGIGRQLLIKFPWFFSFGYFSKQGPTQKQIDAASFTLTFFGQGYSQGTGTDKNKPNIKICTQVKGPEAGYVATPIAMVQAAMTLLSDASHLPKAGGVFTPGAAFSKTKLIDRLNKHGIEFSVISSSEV
inactive: erlotinib -0.047 | [1] -0.021 | [2] 0.079 | [3] -0.065 | [4] 0.019 | [5] 0.051 | [6] 0.037 | [7] 0.03 | [8] 0.011 | [9] 0.064 | IRAK-1-4 Inhibitor I -0.005 | ibrutinib 0.061 | [10] 0.031 | ralimetinib 0.059 | [11] 0.156 | [12] 0.038 | [13] -0.032 | pinometostat -0.073 | [14] -0.031 | [15] 0.023

RAD51 (UniProt Q06609)
UniProt Q06609, sequence (Q06609 whole entry, looked up): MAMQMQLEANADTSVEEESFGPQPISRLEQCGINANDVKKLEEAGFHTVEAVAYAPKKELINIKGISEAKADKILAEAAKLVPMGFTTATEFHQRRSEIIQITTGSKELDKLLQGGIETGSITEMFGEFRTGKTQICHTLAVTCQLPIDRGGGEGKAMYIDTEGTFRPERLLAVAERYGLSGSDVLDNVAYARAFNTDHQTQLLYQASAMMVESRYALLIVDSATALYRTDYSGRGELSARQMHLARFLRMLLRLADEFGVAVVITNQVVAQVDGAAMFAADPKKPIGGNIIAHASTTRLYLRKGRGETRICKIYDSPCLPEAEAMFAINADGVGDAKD
inactive: erlotinib 0.29 | [1] 0.06 | [2] 0.044 | [3] 0.032 | [4] 0.067 | [5] 0.017 | [6] -0.025 | [7] -0.032 | [8] -0.014 | [9] 0.013 | IRAK-1-4 Inhibitor I 0.017 | ibrutinib 0.013 | [10] -0.061 | ralimetinib -0.074 | [11] -0.059 | [12] -0.016 | [13] 0.048 | pinometostat -0.024 | [14] 0.05 | [15] 0.102

RAP1GDS1 isoform 5 (UniProt P52306)
inactive: erlotinib 0.019 | [1] -0.012 | [2] -0.021 | [3] -0.013 | [4] 0.027 | [5] 0.106 | [6] -0.016 | [7] -0.038 | [8] -0.023 | [9] -0.077 | IRAK-1-4 Inhibitor I -0.044 | ibrutinib -0.098 | [10] 0.04 | ralimetinib 0.005 | [11] -0.114 | [13] -0.005 | pinometostat 0.067 | [14] 0.011 | [15] 0.008
active: [12] -0.277

REL (UniProt Q04864)
UniProt Q04864, sequence (Q04864 whole entry, looked up): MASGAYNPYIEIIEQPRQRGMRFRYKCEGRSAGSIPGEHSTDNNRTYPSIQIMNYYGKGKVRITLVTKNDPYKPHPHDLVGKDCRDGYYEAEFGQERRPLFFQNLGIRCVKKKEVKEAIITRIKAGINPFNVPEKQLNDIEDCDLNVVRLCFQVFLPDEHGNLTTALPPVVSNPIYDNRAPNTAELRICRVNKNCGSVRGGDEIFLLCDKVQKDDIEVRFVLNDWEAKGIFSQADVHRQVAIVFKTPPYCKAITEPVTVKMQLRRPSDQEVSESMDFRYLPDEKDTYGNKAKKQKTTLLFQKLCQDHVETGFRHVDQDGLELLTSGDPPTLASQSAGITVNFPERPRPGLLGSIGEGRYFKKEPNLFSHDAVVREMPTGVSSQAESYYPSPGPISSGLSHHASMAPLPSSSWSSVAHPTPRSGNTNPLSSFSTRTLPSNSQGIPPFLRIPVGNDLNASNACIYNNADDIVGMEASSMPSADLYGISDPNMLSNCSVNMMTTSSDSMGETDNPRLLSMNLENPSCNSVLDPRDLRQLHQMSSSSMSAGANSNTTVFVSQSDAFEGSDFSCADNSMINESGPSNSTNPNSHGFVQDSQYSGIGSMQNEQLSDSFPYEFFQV
inactive: erlotinib 0.076 | [1] -0.013 | [2] -0.007 | [3] 0.003 | [4] 0.024 | [5] -0.037 | [6] -0.029 | [7] -0.013 | [8] -0.082 | [9] 0.01 | IRAK-1-4 Inhibitor I -0.046 | ibrutinib -0.095 | [10] -0.017 | ralimetinib 0.037 | [11] -0.093 | [12] -0.074 | [13] 0.062 | pinometostat 0.089 | [14] -0.039 | [15] 0.005

RPP25L (UniProt Q8N5L8)
UniProt Q8N5L8, sequence (Q8N5L8 whole entry, looked up): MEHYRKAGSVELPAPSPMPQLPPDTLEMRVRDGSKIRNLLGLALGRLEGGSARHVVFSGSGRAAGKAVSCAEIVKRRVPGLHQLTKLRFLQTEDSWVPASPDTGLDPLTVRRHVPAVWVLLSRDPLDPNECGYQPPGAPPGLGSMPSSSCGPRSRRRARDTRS
active: erlotinib 0.274 | [15] -0.288
inactive: [1] -0.004 | [2] -0.029 | [3] 0.031 | [4] -0.001 | [5] 0.041 | [6] 0.014 | [7] -0.065 | [8] 0.01 | [9] 0.01 | IRAK-1-4 Inhibitor I -0.102 | ibrutinib 0.021 | [10] -0.004 | ralimetinib 0.049 | [11] -0.015 | [12] -0.293 | [13] 0.035 | pinometostat -0.002 | [14] -0.014

RDH13 (UniProt Q8NBN7)
inactive: erlotinib 0.019 | [1] -0.004 | [2] 0.082 | [3] 0.01 | [4] 0.127 | [5] -0.024 | [6] 0.005 | [7] 0.007 | [8] 0.05 | [9] 0.007 | IRAK-1-4 Inhibitor I 0.012 | ibrutinib 0.03 | [10] -0.054 | ralimetinib -0.031 | [11] -0.061 | [12] -0.184 | [13] -0.029 | pinometostat -0.057 | [14] -0.051 | [15] 0.111

SEC16A isoform 5 (UniProt O15027)
inactive: erlotinib 0.126 | [1] -0.143 | [2] -0.064 | [3] 0.015 | [4] 0.153 | [5] -0.018 | [6] 0.044 | [7] 0.069 | [8] 0.06 | [9] 0.017 | IRAK-1-4 Inhibitor I -0.136 | ibrutinib -0.062 | [10] -0.069 | ralimetinib 0.172 | [11] -0.177 | [13] 0.046 | pinometostat 0.097 | [14] -0.027 | [15] 0.025
active: [12] -0.282

RPS18 (UniProt P62269)
active: [15] -0.531
inactive: erlotinib -0.126 | [1] -0.088 | [2] -0.211 | [3] 0.039 | [4] -0.037 | [5] -0.089 | [6] -0.024 | [7] 0 | [8] 0.097 | [9] -0.144 | IRAK-1-4 Inhibitor I -0.099 | ibrutinib 0.053 | [10] 0.052 | ralimetinib 0.055 | [11] 0.06 | [12] -0.043 | [13] 0.054 | pinometostat 0.149 | [14] 0.063

SCAF8 isoform 2 (UniProt Q9UPN6)
UniProt Q9UPN6, sequence (Q9UPN6 whole entry, looked up): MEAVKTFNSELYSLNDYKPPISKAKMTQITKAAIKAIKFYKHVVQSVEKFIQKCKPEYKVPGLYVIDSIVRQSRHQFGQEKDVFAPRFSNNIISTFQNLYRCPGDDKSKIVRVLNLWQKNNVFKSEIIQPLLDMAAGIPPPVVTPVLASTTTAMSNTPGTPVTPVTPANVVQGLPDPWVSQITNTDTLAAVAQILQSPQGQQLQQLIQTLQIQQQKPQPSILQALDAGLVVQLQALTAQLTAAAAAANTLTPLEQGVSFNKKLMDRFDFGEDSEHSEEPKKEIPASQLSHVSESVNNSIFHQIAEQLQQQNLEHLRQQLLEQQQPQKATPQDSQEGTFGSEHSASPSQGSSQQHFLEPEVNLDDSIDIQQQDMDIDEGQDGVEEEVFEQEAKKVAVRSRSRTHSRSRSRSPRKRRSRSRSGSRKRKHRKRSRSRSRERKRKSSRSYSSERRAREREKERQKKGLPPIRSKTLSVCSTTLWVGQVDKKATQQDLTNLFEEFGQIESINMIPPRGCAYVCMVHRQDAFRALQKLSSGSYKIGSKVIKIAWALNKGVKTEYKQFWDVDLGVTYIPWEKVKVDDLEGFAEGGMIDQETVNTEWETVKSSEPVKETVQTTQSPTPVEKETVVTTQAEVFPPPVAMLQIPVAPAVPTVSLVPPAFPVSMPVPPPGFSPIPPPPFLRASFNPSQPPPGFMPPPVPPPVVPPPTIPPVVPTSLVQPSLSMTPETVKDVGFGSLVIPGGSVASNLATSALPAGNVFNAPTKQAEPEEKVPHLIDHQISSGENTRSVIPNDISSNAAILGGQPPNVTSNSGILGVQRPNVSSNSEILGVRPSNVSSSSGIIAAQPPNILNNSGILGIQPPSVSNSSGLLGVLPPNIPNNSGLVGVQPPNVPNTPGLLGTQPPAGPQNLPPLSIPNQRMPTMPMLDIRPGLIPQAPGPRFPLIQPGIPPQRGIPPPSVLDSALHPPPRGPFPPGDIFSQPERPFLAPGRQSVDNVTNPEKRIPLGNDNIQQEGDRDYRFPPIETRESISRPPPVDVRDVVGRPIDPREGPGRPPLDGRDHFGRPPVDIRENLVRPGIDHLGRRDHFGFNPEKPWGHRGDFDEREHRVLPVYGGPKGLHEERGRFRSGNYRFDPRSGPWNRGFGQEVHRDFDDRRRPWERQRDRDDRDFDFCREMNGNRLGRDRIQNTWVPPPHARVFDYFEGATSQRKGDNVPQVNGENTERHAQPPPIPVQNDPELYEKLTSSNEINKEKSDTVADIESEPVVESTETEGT
active: [12] -0.417
inactive: erlotinib 0.203 | [1] 0.051 | [2] 0.048 | [3] 0.034 | [4] 0.124 | [5] -0.028 | [6] 0.298 | [7] 0.069 | [8] -0.031 | [9] -0.036 | IRAK-1-4 Inhibitor I 0.035 | ibrutinib -0.057 | [10] -0.145 | ralimetinib -0.054 | [11] -0.169 | [13] 0.23 | pinometostat 0.065 | [14] -0.05 | [15] 0.138

RECQL (UniProt P46063)
UniProt P46063, sequence (P46063 whole entry, looked up): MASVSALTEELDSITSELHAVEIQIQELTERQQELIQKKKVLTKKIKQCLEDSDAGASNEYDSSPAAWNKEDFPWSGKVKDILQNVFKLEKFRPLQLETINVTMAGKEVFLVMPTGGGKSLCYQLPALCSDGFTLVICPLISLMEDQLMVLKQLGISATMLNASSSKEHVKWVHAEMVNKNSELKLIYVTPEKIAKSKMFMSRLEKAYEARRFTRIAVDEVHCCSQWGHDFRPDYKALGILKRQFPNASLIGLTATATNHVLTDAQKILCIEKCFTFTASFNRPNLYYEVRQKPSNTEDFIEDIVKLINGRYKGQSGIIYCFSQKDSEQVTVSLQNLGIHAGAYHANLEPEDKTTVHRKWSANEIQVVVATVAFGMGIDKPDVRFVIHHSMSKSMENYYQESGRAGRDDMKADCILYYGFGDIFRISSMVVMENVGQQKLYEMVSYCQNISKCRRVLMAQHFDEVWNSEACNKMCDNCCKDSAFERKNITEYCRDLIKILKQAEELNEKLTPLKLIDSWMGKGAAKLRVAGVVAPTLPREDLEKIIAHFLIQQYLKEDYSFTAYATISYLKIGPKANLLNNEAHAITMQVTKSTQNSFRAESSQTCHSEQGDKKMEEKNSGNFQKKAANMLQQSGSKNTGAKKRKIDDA
active: [15] 0.266
inactive: erlotinib -0.019 | [1] 0.072 | [2] 0.066 | [3] -0.005 | [4] 0.046 | [5] 0.004 | [6] -0.004 | [7] -0.003 | [8] -0.062 | [9] 0.01 | IRAK-1-4 Inhibitor I 0.013 | ibrutinib 0.002 | [10] -0.023 | ralimetinib -0.024 | [11] -0.039 | [12] -0.033 | [13] -0.02 | pinometostat -0.013 | [14] -0.031

RAB3IL1 (UniProt Q8TBN0)
inactive: erlotinib -0.007 | [1] -0.007 | [2] 0.057 | [3] 0.005 | [4] 0.019 | [5] 0.019 | [6] -0.02 | [7] -0.039 | [8] -0.004 | [9] -0.013 | IRAK-1-4 Inhibitor I 0.018 | ibrutinib -0.009 | [10] 0.018 | ralimetinib 0.064 | [11] -0.036 | [12] -0.014 | [13] 0.057 | pinometostat -0.029 | [14] -0.004 | [15] 0.037

RNF187 (UniProt Q5TA31)
UniProt Q5TA31, sequence (Q5TA31 whole entry, looked up): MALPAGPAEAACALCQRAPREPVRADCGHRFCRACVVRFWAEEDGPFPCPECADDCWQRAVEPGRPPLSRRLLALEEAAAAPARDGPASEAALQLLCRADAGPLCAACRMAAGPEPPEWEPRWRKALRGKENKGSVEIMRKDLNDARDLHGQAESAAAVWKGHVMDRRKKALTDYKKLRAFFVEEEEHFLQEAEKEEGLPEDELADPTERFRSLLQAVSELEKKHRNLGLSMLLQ
inactive: erlotinib 0.095 | [1] -0.05 | [2] -0.061 | [3] -0.028 | [4] 0.101 | [5] -0.028 | [6] -0.067 | [7] 0.008 | [8] 0.017 | [9] -0.056 | IRAK-1-4 Inhibitor I 0.059 | ibrutinib 0.045 | [10] -0.124 | ralimetinib 0.039 | [11] 0.024 | [12] 0.077 | pinometostat -0.075 | [14] 0.046 | [15] -0.226
active: [13] 0.424

RRS1 (UniProt Q15050)
UniProt Q15050, sequence (Q15050 whole entry, looked up): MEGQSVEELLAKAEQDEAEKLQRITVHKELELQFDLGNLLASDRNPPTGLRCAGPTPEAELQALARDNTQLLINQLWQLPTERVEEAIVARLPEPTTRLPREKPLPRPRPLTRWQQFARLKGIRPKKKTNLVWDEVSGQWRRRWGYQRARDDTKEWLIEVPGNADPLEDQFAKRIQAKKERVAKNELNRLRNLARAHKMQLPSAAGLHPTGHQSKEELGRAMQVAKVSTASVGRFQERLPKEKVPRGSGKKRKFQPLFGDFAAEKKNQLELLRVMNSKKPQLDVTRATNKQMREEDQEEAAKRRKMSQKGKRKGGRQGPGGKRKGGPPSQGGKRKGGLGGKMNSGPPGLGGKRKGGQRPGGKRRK
active: [15] -1
inactive: erlotinib -0.099 | [1] -0.205 | [2] -0.536 | [3] -0.003 | [4] -0.095 | [5] 0.004 | [6] -0.18 | [7] -0.018 | [8] 0.162 | [9] -0.219 | IRAK-1-4 Inhibitor I -0.084 | ibrutinib 0.04 | [10] 0.217 | ralimetinib 0.118 | [11] 0.229 | [12] 0.312 | [13] 0.067 | pinometostat 0.297 | [14] -0.11
